FLuc inh-1: Photinus pyralis luciferase inhibition; AID 1347043; P08659; Potency, µM (doses to about 115 µM), hits mostly inhibitors; purified P. pyralis luciferase, luminescence, biochemical; actives 2.5% (n = 76,000); further: nearly all actives have a fitted effect of over 65% in size
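Luminescence read by CCD imaging after purified firefly luciferase (10nM final) was added to substrate buffer holding 10uM D-luciferin and 10uM ATP, pH 7.5, pre-dosed with compound.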
3T3 cytotox: kills NIH 3T3 cells; NIH 3T3 viability, CellTiter-Glo ATP luminescence, 48-72 h; Potency, µM (highest dose often 96.7 µM), usual class: inhibitors; actives 4.3% (n = 94,000); AID 1345082; further: nearly all actives have a fitted effect of over 55% in size
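ATP-dependent luminescence (CellTiter-Glo) served as the viability signal for NIH 3T3 cells treated with compound for 48 or 72 hr at 37 °C.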
HEK293 tox: cytotoxic compounds in HEK 293 cells; HEK 293 viability, ATP luminescence (CellTiter-Glo), 48-72 h; Potency, µM (series often up to 115 µM), most hits filed as inhibitors; actives 6.6% (n = 94,000); AID 1345083; further: nearly all actives have a fitted effect of over 60% in size
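Pintool-delivered compounds were incubated with HEK 293 cells (250 cells/well) at 37 degree Celsius for 48 or 72 hr. ATP-dependent luminescence (CellTiter-Glo) then reported remaining viable cells.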
hNpr1 antagonist: antagonists of human natriuretic peptide receptor Npr1; Potency, µM (series often up to 46.3 µM), actives largely listed as inhibitors; P16066; actives 1.6% (n = 76,000); HEK293 hNpr1 GloSensor cGMP, ANP-stimulated luminescence; AID 1347048; calls by dose curve; further: nearly all actives have a fitted effect of over 60% in size
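Compound pre-incubated 30 min at room temperature on GloSensor-loaded HEK293 cells stably carrying hNpr1 and the pGS-40F cGMP biosensor. Stimulation uses hNppA at 0.1 nM final; luminescence is taken at baseline and 20 min post-agonist.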
GPT2 inh: GPT2 alanine aminotransferase inhibition. actives 0.25% (n = 100,000). Potency, µM (doses to about 57.7 µM), hits mostly inhibitors. Recombinant GPT2, coupled pyruvate oxidase/HRP Amplex Red fluorescence; further: nearly all actives have a fitted effect of over 60% in size
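Inhibition is scored from Amplex Red fluorescence generated when pyruvate oxidase and HRP act on pyruvate released by GPT2. Reactions contain 10ng/uL enzyme, 250uM a-KG and 2mM L-alanine and run 30 min at room temperature.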
FLuc SDR -ATP: binders stabilizing firefly luciferase, without ATP | shares compounds with FLuc inh-1 | actives 7.8% (n = 1,300) | Purified FLuc-C-HiBiT, Nano-Glo HiBiT luminescence, no ATP | Potency, µM (highest dose often 32.7 µM), actives largely listed as activators; further: nearly all actives have a fitted effect of over 55% in size
FLuc SDR ATP: stabilizes firefly luciferase with ATP present; shares compounds with FLuc inh-1; purified FLuc-C-HiBiT + ATP, HiBiT complementation luminescence; Potency, µM (top dose mostly 32.7 µM), actives largely listed as activators; actives 8.7% (n = 1,300);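 further: signal reports ligand binding via conformational change of the enzyme rather than luciferase catalysis; nearly all actives have a fitted effect of over 55% in size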
FLuc inh-2: firefly luciferase enzyme inhibition. purified FLuc-C-HiBiT enzyme, luciferin luminescence. Potency, µM (titrated, usually from 32.7 µM), actives largely listed as inhibitors. shares compounds with FLuc inh-1. actives 42% (n = 1,300); further: nearly all actives have a fitted effect of over 70% in size
A number is an active result; n = inactive; u = inconclusive; x = not tested or not shown; [ ] = another dose, or the depositor's remark. A selection: hits, their analogues and other compounds. The true share with any hit is near 10%. Unless noted, the call rests on the fitted dose curve; in most records, active means well fitted curve in the direction sought with a large enough effect; inconclusive means small, poorly fitted or top-dose-only effect, or another doubt; inactive means no such curve, though single readings can be large; an effect the other way counts as inactive or inconclusive.

SMILES	FLuc inh-1	3T3 cytotox	HEK293 tox	hNpr1 antagonist	GPT2 inh	FLuc SDR -ATP	FLuc SDR ATP	FLuc inh-2
COc1cccc(C(=O)NCCn2ccn3nc(-c4ccc(C)c(C)c4)cc3c2=O)c1OC	5.6µM	n	u	n	n	n	n	7.9µM
Cc1ccsc1CN1CCC(n2c(C)cnc2-c2ccncc2)C1 (centres undefined)	x	u	u	x	n	x	x	x
CSCC(=O)N[C@H]1CCN2C(=O)c3cc(-c4ccc(SC)cc4)ccc3NC(=O)[C@H]12	12.6µM	n	n	n	n	n	n	u
COc1ccc(NC(=O)N2CCOc3ccc(CN4CCc5ccccc5C4)cc3C2)cc1	n	u	u	n	n	x	x	x
CC(=O)N[C@@H]1C=C[C@@H](c2c(C)nn(-c3ccc(C(F)(F)F)cc3)c2C)C1	14µM	89µM	79µM	u	n	n	u	u
CC(C)N1C[C@H](Oc2ccccc2)[C@@H]1C1CCN(C(=O)c2cccc(C#N)c2)CC1	x	n	n	x	n	x	x	x
Cc1ccc(-c2nc(C(=O)N3CCN(c4ccccc4)CC3)no2)cc1	13µM	u	u	n	n	n	n	u
COc1cccc(C(=O)Nc2cccc(OCc3cc(=O)n4c5c(sc4n3)CCCC5)c2)c1	x	x	x	x	x	n	n	u
CC(=O)NC1(C)CN(Cc2ccc(-c3ccccc3OCc3ccccc3)s2)C1	7.08µM	28.2µM	39.8µM	u	n	n	n	u
COCCn1c2c(c(=O)n1-c1ccccc1)CCN(C(=O)COc1ccccc1)C2	n	u	n	n	n	x	x	x
CC(C)(O)CCc1ccc(C(=O)NCCSc2ccccn2)cc1	2.8µM	n	u	n	n	n	n	u
CCOc1ccc(NC(=O)Cn2c(-c3ccccc3)nc(C)cc2=O)cc1	n	u	u	n	n	x	x	x
COc1ccc(NC(=O)c2ccc(Cn3ccn4nc5c(c4c3=O)CCCC5)cc2)cc1OC	n	u	u	n	n	x	x	x
O=C(c1ccco1)N1CCC(Cc2nc(-c3ccccc3)no2)CC1	n	u	u	u	n	x	x	x
O=C(NCc1ccnc2[nH]ccc12)c1ccccc1Cl	n	n	n	n	n	x	x	x
O=C(Nc1cccc(Cl)c1)c1cc2n(n1)CC(c1ccc3c(c1)OCO3)OC2 (centres undefined)	n	u	u	n	n	x	x	x
O=C(Cc1ccccn1)N1CCCC(C(=O)N2CCC(N3CCOCC3=O)CC2)C1 (centres undefined)	x	n	n	x	n	x	x	x
Nc1ncccc1CN1CCC(CO)(CN2CCCC2)CC1	n	n	n	n	u	x	x	x
CCN1CC(Nc2ccc(-c3nc(CCCc4ccccc4)no3)cn2)CC1=O (centres undefined)	n	n	u	n	n[11.5 µM]	x	x	x
O=C(C1CC1)N1CCCC(C(=O)N2CCCC2c2nc3ccncc3[nH]2)C1 (centres undefined)	x	n	n	x	u	x	x	x
OCc1cn(CC2CCN(c3ncnc4nc[nH]c34)CC2)nn1	n	n	n	n	n	n	n	n
CN1c2cc(C(=O)Nc3cccc(Cl)c3)ccc2C(=O)N2CCCCCC21 (centres undefined)	10µM	u	u	n	n	n	n	u
Fc1ccc(-n2ncc3c(N4CCCCCC4)ncnc32)cc1	x	x	x	x	x	u	u	1.24µM
Cc1ccc(-n2ncc3c(N4CCCCC4)nc(NCCCO)nc32)cc1	x	x	x	x	x	n	n	n
Nc1ccc(-c2nc3ccccc3s2)cc1	x	x	x	x	x	u	u	1.8µM
Cc1nc2cccnc2n1CC1CCCN(S(=O)(=O)c2ccc3c(c2)CCCC3)C1 (centres undefined)	n	u	u	u	n	x	x	x
COc1ccc(-c2noc(Nc3ccc4c(c3)OCCO4)n2)cc1	0.89µM	n	n	u	n	u	u	1.6µM
O=C(C[C@@H]1CCNC[C@@H]1Cc1cc(COc2ccccc2)on1)N1CCC(n2c(=O)[nH]c3ccccc32)CC1	n	n	n	n	n	x	x	x
CCC1=C(C(=O)OC)C(c2ccccc2)N2C(CC(=O)N(C)Cc3ccccc3)=CSC2=N1 (centres undefined)	n	u	u	n	n	x	x	x
O=C(c1ccc(F)cc1)N1CCCN(c2ccc3nnc(C4CC4)n3n2)CC1	x	n	n	x	x	x	x	x
